In all, about 53,000 sequences went through this assay and about 3,700 (7%) were called active. This excerpt belongs to a sample that is enriched for actives. Values without a mark were called inactive.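 The calls were made as follows: active = gene knockdowns whose robust z-score for IL-1 alpha signal is at least 2 or at most -2, so actives lie on both sides; inactive = the rest.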
Assay: Components of the Cytosolic LPS Sensing Pathway: Gene Identification via Genome-wide siRNA Screen;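 also: robust z of the log signal after scaling to non-targeting control siRNA wells of the plate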
Conditions: RAW264.7 macrophages, IL-1a HTRF, actives lie on both sides, screened at 100 nM (by protocol), cells primed 5 h with Pam3CSK4 first
In short: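 Mouse macrophage line RAW264.7 is transfected with siRNA (100 nM final), grown 48h, primed with TLR ligand Pam3CSK4 5 h and given intracellular LipidA 24 h. IL-1a in supernatant is read by HTRF and viability by luminescence.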

Sequence | z-score
GCUUCUUAUGAAAAGAUGCTT against Epc2 | 0.463
GGAGAUUGACAUUAGCAACTT against Rps6ka2 | 3.02 (active)
GGAUUCCAGAUUAAAUGAUTT against Rfc1 | 1.09
GGAAAUUGUGGACAUGAUCTT against Sult1c1 | -3.27 (active)
GGACAUAGUCUGAGGCAAGTT against Ost4 | -1.34
GCUGGAGAUCUAAAAACAGTT against Mphosph10 | 1.54
CCAUUGUUUGACUCAAAACTT against Gjc3 | 0.62
GGAGAAAUAAGUGCAGGUGTT against Rhox2a | -0.622
GCCCAUUGAGUUUGAUUCATT against Itgav | 1.57
CCAAGUAGAUAGGAAUUAUTT against Eps8 | 2
GUGCCUCUCAUCACUAUCUTT against Olfr571 | 0.501
CCUGCUAAUGUUUGUAAGUTT against Sowahc | 1.37
GGUUCACAGAAAUGGAUGATT against Zfp507 | -2.91 (active)
GCUUACUGUCCCUUAAGUUTT against Msantd1 | 2.45 (active)
GGAGUUGAUUGAGGUAAAGTT against Mettl3 | -1.83
GGAGAAACUGGCAGACCUUTT against Washc3 | -0.388
CGUAAGUCAGUGAUGCUAUTT against Srp19 | 1.38
GGAUCUCCUUUUUUUUCAATT against Gabrr1 | 0.0887
CCUAUGUUUUAGCAAGCAGTT against Acyp2 | 0.758
CGACGUAUCCGUUCUAUAATT against Eif2s1 | -1.05
GGGACAAUGUACAUCUACUTT against Dnaaf6b | -0.199
GCCCAAAUGAGACUACUUUTT against Ces1e | -1.24

Sequence | z-score
GCUAUUGGAGGAAUGUAUCTT against Rasgrp4 | -1.51
GGACAAGAAGGCAAAUUAGTT against Arhgap9 | 0.366
GGGCACAGACAUGUUUGAGTT against Padi3 | -1.35
GUCAGAACCAUAGCCAUGATT against Vmn1r202 | -0.623
GGCUCAAGCUAUGAAGAGATT against Gstm4 | -0.195
GCAAAGUUGGUGACGUGAUTT against Pole2 | -2.15 (active)
CGGUUAGAGCAUUAAGUUCTT against Lias | 0.817
GAAAGGAAAGCUAGCCAUGTT against Gm5622 | 0.614
GGAAAGUUCCAAGUUACCATT against Arl13b | 1.18
GGGAAGUUUGGUUCUUUGGTT against Msn | 0.749
CCACCACAGCUGAAGUCAGTT against Fen1 | -1.08
GGUGGGAAGAGGAAUACACTT against Iffo1 | 4.73 (active)
GGAAACAGUAGAAGAUGAGTT against Fam220a | 0.151
GGUAAUAAACGGUAAAUUGTT against B430306N03Rik | -0.763
GGAAACCUCCGAAAGGCAUTT against Rcor1 | -0.0503
CGAGGAGCCUGAAAUAUGGTT against Exosc2 | -2.42 (active)
GGUUAGAAUAUGCAGAACATT against Arntl | -0.525
GGUUGAUCGUGUCAUGUAGTT against Poc1b | 0.0595
GGCACAGAAUAUCCACCACTT against Olfr283 | -1.01
GGUCAGAUUCCUGAAAUUATT against Vbp1 | -0.807
GACCAACCCUCACUAAGCUTT against Tcstv3 | -0.364
GGUUUGUAUCUUAAAUGCCTT against Tdpoz4 | 2.88 (active)

Sequence | z-score
GGAUCCUGAAAUCAAAACUTT against Mbl1 | -0.316
GCCUCUUAAUGCUUUUGUATT against Sfxn1 | -0.272
GGCUUUUGAAGUAAAUACATT against Pcdhb14 | 2.65 (active)
CCUAGGAUAGAGAUUGUUGTT against Ndufaf3 | 0.135
GCCAUCCUUGUGCUAAGAGTT against Ifna4 | -0.604
GCGAAUCAGCACUUAUGGATT against Cd2ap | 2.65 (active)
GCUUUCAUUAAGUCAGAUCTT against Flvcr2 | 1.16
GGGUUCUGGGAAGGUAUAUTT against Olfr705 | -2.54 (active)
CCCUCAACUUUCAGAUCAGTT against Naa10 | 2.81 (active)
CCUUUAUGAAUGAACAGGGTT against Cnot7 | -0.266
GGUAUAGCCACAGGUACAUTT against Phxr5 | -0.368
GGAAGAUUUGUUCUAUACUTT against Epgn | 0.593
GGGAAUAUGACUGAAUAUATT against Ss18 | -1.05
GGAGAAGCUGCUGGCAGAATT against Trub1 | -1.15
GGUGAGGUUCAAACAUUCUTT against Sdf2 | 0.0627
GGAAGAACUUGUCUCUUUUTT against Tmtc2 | 0.501
GUAGAGUGAUGAGAGGCCUTT against Vmn1r-ps8 | -0.475
GGGCUACAAGAAAAAGUAUTT against Krt85 | 2.69 (active)
CCUAGUGUGUUAAUUGUAATT against Ric1 | -1.28
GGAAGAGUGACCUUAAGUCTT against Arhgap30 | 2.29 (active)
GCAAUUACAGGAGGAAUUATT against Orc3 | 2.86 (active)
GCGUAUUUCCUUUCGGAGUTT against Exoc3 | 0.116

Sequence | z-score
CCUUCUACCUCACCUUACGTT against Tmem186 | -1.23
GGUAACUGAUUGCUUAGAUTT against Smndc1 | 0.836
GGAAGAUGGGCAAGAUGAUTT against Sash3 | -0.183
GGUCAUCAAGCAGUGCUAUTT against Ncstn | 4.32 (active)
GGAUUAGGAAAGAGAGAACTT against 4930519G04Rik | -1.43
CCACUUAUAACUCAUAGUUTT against Ugt2b34 | 0.0725
GGUGGAGUCUGAACUUAAUTT against Nfatc4 | -0.0623
CCAAACCUAUUCUGAGAUGTT against Klrg2 | -0.0403
GCCGCUACUCUCCUCAAAATT against Card19 | -0.329
GCUACUGUGUCGGUCACAUTT against Olfr514 | 0.753
GCCAGACUGAGCUACAAAATT against Gm9732 | -1.3
GGCUACCAUAGGUUUUAAUTT against Serinc4 | 0.946
CGCAGUGAGGAGUAUGAAGTT against Nin | 3.53 (active)
GGACUUUUCUUUUGGAAGGTT against Nbl1 | -0.08
GGCUUAAGGCUAAUGGUCUTT against Fxyd5 | -0.778
GCACAGGACUGAUGCUAAGTT against Wdr91 | 2.92 (active)
GGUCCCAUUCAGUGUGUGUTT against Cdk10 | 2.98 (active)
CCCUGGUAAACACCAAUAGTT against Ctnna1 | 0.849
CGUAGACAUGGCCUUUUUUTT against Dipk1c | -0.863
GGUCCAUUACGUGCGCUUATT against Cage1 | -0.00235
GGUGACUUUUUGGUACAGATT against Mthfr | 0.558
GGAGCUGAGGAAUUGAUCCTT against Pudp | -1.97

Sequence | z-score
GGUGUAUACUGUGAAAUCATT against Notch1 | -0.319
GGUUAUCGCAUUUGGUGGUTT against Olfr1511 | 0.104
CGACAGACAUCGCUAUAAUTT against Gm11437 | -0.296
GGUUCUUUGGAAUGCUUUUTT against Myl12a | 2.76 (active)
GCGGAUGCAAAUCGAUGAATT against Cep135 | -0.507
GCUUACUAAUGCGGAUUACTT against 5330438D12Rik | -2.41 (active)
CCAAUGAGUUAAUCACCUUTT against Olfr1135 | 0.587
CCCUGGCUGAGUGCUUUGUTT against Olfr199 | 0.887
GCAAACUGUCCUAUCUUGGTT against Cacna1d | 0.84
GGAGGUUUUCCACCACUUGTT against Efcc1 | -2.04 (active)
GGCACUCUUGUUGAAAUUCTT against H6pd | 0.756
GGAAUGCUUAGUGAAAUUUTT against Ahctf1 | 0.481
GGCGCACACUUUCACCUAATT against Tmem170 | 0.194
GGCAGCUAAGUACGUUCAUTT against Gba | 0.177
GCACAAAUAAAGAUAAGAGTT against Uox | -0.178
GCUUAUGUCGAAUGAUAGCTT against Id2 | -4.22 (active)
GGAGCUUCUCAUGACCUUUTT against Mettl21e | 0.307
GGAGUUUGAUCAGAUCCUATT against Asf1b | 1.74
GGAGAACUGUAAAUAAACUTT against Duoxa2 | -2.1 (active)
GCUCCAAAUUAAAUUUUGCTT against Irf9 | 0.768

Reference: PubChem BioAssay AID1508600 (Functional Genomics Laboratory (NCATS/FGL), 2020)
